Measurements from PubChem BioAssay AID837 (The Scripps Research Institute Molecular Screening Center, 2007).
Active and inactive are the calls of the source.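 The calls were made as follows: active = relative FRET score above 0.01, or acceptor fluorescence over 30% below the sample-well median; inactive = the rest.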

These compounds were tested against Protein Rev (Human immunodeficiency virus type 1 group M subtype B (isolate WMJ22)) (UniProt P05866) (assay: disruptors of Rev peptide-RRE RNA complex – biochemical, FRET, acceptor and relative FRET calls, confirmation (AID 837;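 also: relative FRET combines rise in Cy5 acceptor with fall in fluorescein donor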)). Settings: Fl-Rev peptide / Cy5-RRE RNA FRET, 1536-well; at 8 µM.
Protein Rev (Human immunodeficiency virus type 1 group M subtype B (isolate WMJ22)), sequence (P05866 whole entry, looked up): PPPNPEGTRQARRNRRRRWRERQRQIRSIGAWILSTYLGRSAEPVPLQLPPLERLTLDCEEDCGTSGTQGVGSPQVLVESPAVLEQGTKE

SMILES	outcome
CC1=NOC(=O)/C1=C/c1ccc(N(C)C)cc1	active; fluoresces like the donor
CCOc1cc(CNCCCN2CCOCC2)ccc1OCC(=O)Nc1cccc2ccccc12	inactive
CN(C)CC(O)COc1ccc(-c2ccc(C#N)cc2)cc1 (stereo not given)	active
CCN(CC)CCn1c(=N)n(CCOc2ccccc2)c2ccccc21	inactive
CCCCOC(=O)Cn1c(=N)n(CCN(CC)CC)c2ccccc21	inactive
COc1ccc(C2N=C(N)N=C(N)N2c2ccc(C)cc2)cc1 (stereo not given)	active
OC(COc1ccc2cc(Br)ccc2c1)CN1CCCC1 (stereo not given)	inactive
O=C(NCCCO)Nc1ccc2nc(-c3ccco3)c(-c3ccco3)nc2c1	inactive
c1ccc(CSc2ncnc3c2cnn3Cc2ccccc2)cc1	inactive
COc1cccc(Nc2nc(N)nc(-c3oc4ccccc4c3C)n2)c1	active
CCN(N=Nc1cccc([N+](=O)[O-])c1)c1cccc([N+](=O)[O-])c1	inactive
C[n+]1c2n(c3ccccc31)N=C(c1ccc(Br)cc1)CS2	inactive
O=C(c1cccc(F)c1)N1CCN(c2cccc(Cl)c2)CC1	inactive
Cc1ccc(C2C3=C(NCCN=C3c3ccccc3)C(=O)N2c2ccccc2)cc1 (stereo not given)	inactive
CCCn1c(=N)c(C(=O)NCc2ccc3c(c2)OCO3)cc2c(=O)n3cccc(C)c3nc21	inactive
Nc1nc(Nc2ccc(Cl)cc2)nc2ccccc12	active
c1ccc(COc2ccc(OCCCN3CCCCC3)cc2)cc1	inactive
COc1ccc(Nc2nc(N)nc(CN(C)C3CCCCC3)n2)cc1	active
CCOC(=O)[C@@H]1CCNC[C@@H]1c1ccccc1	inactive
C=CCn1c(=N)n(CC(O)COc2ccc(OC)cc2)c2ccccc21 (stereo not given)	inactive
